Experimental data published in the supplement of paper PMC8387472.

Compound: O=C1Cc2c([nH]c3ccc(Br)cc23)-c2ccccc2N1 [Kenpaullone]
Experiment: fraction of microhomology deletions among edited reads; higher = more MH deletions
Conditions: mESC; 2uM; 72 h treatment, harvest day 5

Row | Target | fraction of microhomology deletions among edited reads
1 | 21.0 CGATTGAGAGTCAAACGGGCCAGAAAACTCCGGGAACGGGCCAGAAAACTCCGGGGCATGG | 0.17
2 | 25.0 (DMSO control at this site: 1-bp insertion 0.017, MH deletion 0.774, edited 0.143) GGGCCTGAATGGTGTGGACATCTACTCGCTGGTGAGCTGGTGACTGAAAACATTCAGTGGC | 0.739
3 | 27.0 CCAGAATTAGAACATATCATCTGGACCCTTTTCCATCTGGACCCTTTTCCAGCACACCCTG | 0.0808
4 | 40.0 (DMSO control at this site: 1-bp insertion 0.072, MH deletion 0.192, edited 0.189) GCGAATCAACTGTTCAACAACAGCAGCAGCCACCTGGAGGACTACAGTGGCCTGTCCGTGT | 0.124
5 | 42.0 (DMSO control at this site: 1-bp insertion 0.145, MH deletion 0.655, edited 0.132) GGGCTAAACCTATGAGCACAGTAGAACTAAGGGTGGGTGGTGTAGCTAAAGAACTTGACCA | 0.557
6 | 28.0 (DMSO control at this site: 1-bp insertion 0.035, MH deletion 0.77, edited 0.142) TGGTTCTTCCTTTGTAGAGAGTGTTCATCTGGGAATCTGGGACTTGGATGAGACAATCATT | 0.736
7 | 2.0 (DMSO control at this site: 1-bp insertion 0.364, MH deletion 0.356, edited 0.125) GGTGCCCCCGAGACCTACGCGAACCGAAATCGATGTCCGGTGCGCAAGCAGGGCTGGCGTC | 0.29
8 | 4.0 (DMSO control at this site: 1-bp insertion 0.146, MH deletion 0.523, edited 0.125) ACGCCTTAGTGCACGAGTGACGGGATAATGTGGTCTCAGGTAATTGATAGGCTTCCAACTT | 0.475
9 | 31.0 (DMSO control at this site: 1-bp insertion 0.315, MH deletion 0.329, edited 0.026) ACCTCCACAGGCTGGGTGGCCCGGAGGCTGGGCGGCCCGGAGGCTGGGCTGGGCGAGTATC | 0.518
10 | 29.0 (DMSO control at this site: 1-bp insertion 0.084, MH deletion 0.745, edited 0.133) TTGATGAACTTCCTCTTCTTCTCATGTCTCCGGTCTCCGGTAGGCCACGTGCATGGCCACT | 0.631
11 | 8.0 GCATGCGTGTTTTGGGACAATGTAGTATACATTTGGGAGGCTCTCAGCTTTTCCCAATAAA | 0.0098
12 | 17.0 (DMSO control at this site: 1-bp insertion 0.112, MH deletion 0.348, edited 0.058) CCATAGCGCGATAAATATGACGGCTCATCCTGTATGACGGCTCATCCTGTATCAACTGTCC | 0.377
13 | 45.0 (DMSO control at this site: 1-bp insertion 0.017, MH deletion 0.666, edited 0.101) TTACACAGCATGAACTGCTAGGTGATGATGTCAGATTCGGTTTTACTAACTTCTCCAAAAA | 0.561
14 | 30.0 (DMSO control at this site: 1-bp insertion 0.074, MH deletion 0.67, edited 0.142) GAGCTGGCATGAGTATTTGTGCCACATGGCTCCCACATGGCTCCACATGCAAGTTTGAAAC | 0.628
15 | 44.0 (DMSO control at this site: 1-bp insertion 0.181, MH deletion 0.512, edited 0.123) ACACATACCTTCTTCGAGGCAGCCAGCATGATGAGACAGGTCTCCCACAAACACATCGTGT | 0.473
16 | 20.0 (DMSO control at this site: 1-bp insertion 0.349, MH deletion 0.138, edited 0.084) TACAGGTGTAGACTGGTTACGTGGCTGCGGAATTGACTGGTTACGTGGCTGCGGAATTTTG | 0.181
17 | 43.0 (DMSO control at this site: 1-bp insertion 0.134, MH deletion 0.714, edited 0.104) AGTTTAACTTACTCCGGCCAAAAAAGAACTGCACCTCTGGAGCGGGTTAGTGGTGGTGGTA | 0.658
18 | 33.0 (DMSO control at this site: 1-bp insertion 0.008, MH deletion 0.771, edited 0.112) CATTAAGAGCAGCTGCCGGCCCCCAAGTGGACAGAGCTGGCCCTGCTGATTCAACAGTGCA | 0.726

Compound: O=c1c(-c2ccc(O)cc2)coc2cc(O)cc(O)c12 [Genistein]
Experiment: as above
Conditions: mESC; 2uM; 72 h treatment, harvest day 5

Row | Target | fraction of microhomology deletions among edited reads
19 | 32.0 (DMSO control at this site: 1-bp insertion 0.03, MH deletion 0.85, edited 0.898) AGAAGTCCAGGATCAGGGGGACTGGGGTCGGGAGGGTGGGGCAGGAAGGAAGCCAGAATCA | 0.88
20 | 26.0 (DMSO control at this site: 1-bp insertion 0.518, MH deletion 0.262, edited 0.026) AGGGCGCGCCCCACGCACTCTGCGGCAAGTCCCTCTGCGGCAAGTCCTCGGCCCGGAAGAC | 0.296
21 | 34.0 (DMSO control at this site: 1-bp insertion 0.184, MH deletion 0.385, edited 0.103) ATTATAGGACCCTGAGGGAGCAGAGATGTGGGAATGGGGGCCGAGCCAATTGTGATGTAAG | 0.534
22 | 18.0 (DMSO control at this site: 1-bp insertion 0.114, MH deletion 0.789, edited 0.094) GCGCAAGTGCATAAGTTTTTCTTAAGGCGTGCCTTTAAGGCGTGCCTTTGTCGGTCCTGGA | 0.797
23 | 41.0 (DMSO control at this site: 1-bp insertion 0.022, MH deletion 0.754, edited 0.115) AAAGAGACAGCAGGTATGAATCCATCTTCCTGACCCTTGGGACCAGCCGGGGCAGTGAAGC | 0.753
24 | 15.0 GCGCCTCCAATGACCCAGTGGGATCCTACTCCATAATGGGATCCTGGGGATTCCTCGCTCC | 0.299
25 | 47.0 (DMSO control at this site: 1-bp insertion 0.095, MH deletion 0.585, edited 0.118) GAGTGGTCCCGAGCCAGGAACTGTGTGTGTTGCAGGGGGGCAGTAACTCCCCAACTCCCTC | 0.508
26 | 35.0 (DMSO control at this site: 1-bp insertion 0.01, MH deletion 0.72, edited 0.098) CCACTTTTAGAGAGGGTGAAAATCATCAGTTATCATCAGGGCAACAAATTGCTTTCTCCTA | 0.77
27 | 16.0 (DMSO control at this site: 1-bp insertion 0.172, MH deletion 0.29, edited 0.05) CGGACTGCACACATGGGTAGGATCGTGCACGCGAGGTAGGATCGTGCACGCGAAGTTATTC | 0.305
28 | 19.0 (DMSO control at this site: 1-bp insertion 0.121, MH deletion 0.101, edited 0.057) TCTGCAGGGGTCGGAACCCGGGGGCTAGGGCTATCCCGGGGGCTAGGGCTATTAGCGAACC | 0.186
29 | 22.0 (DMSO control at this site: 1-bp insertion 0.573, MH deletion 0.229, edited 0.045) CTGATGGTTGAAGGATTTAGCCGGGGTCCTAGACGCCGGGGTCCTAGACGAAAGGGCCACG | 0.139
30 | 38.0 (DMSO control at this site: 1-bp insertion 0.063, MH deletion 0.487, edited 0.17) GGGCTGGGTGCTAAAATGAGGAGCTCCAAGAAGACTGAGGTGAACCTGGAGGCCCCTGAGC | 0.462
31 | 5.0 (DMSO control at this site: 1-bp insertion 0.214, MH deletion 0.567, edited 0.105) CGCTGACCCGAGACCTACGCGAACCGAAATCGGCGACCGGTGCGCAAGCAGGGCTGGCGTC | 0.604
32 | 1.0 (DMSO control at this site: 1-bp insertion 0.521, MH deletion 0.323, edited 0.141) GTGTCACAGTGCACGAGTGACGGGATAATGTGCTGACAGGTAATTGATAGGCTTCCAACTT | 0.286
33 | 0.0 (DMSO control at this site: 1-bp insertion 0.463, MH deletion 0.339, edited 0.14) AGGATTACCGAGACCTACGCGAACCGAAATCGCTGTCCGGTGCGCAAGCAGGGCTGGCGTC | 0.34
34 | 3.0 (DMSO control at this site: 1-bp insertion 0.109, MH deletion 0.149, edited 0.09) TGCTAGCGCCCCCACAAAGCGGACCAGCCAGCACTATAGGGAATAAGGCCAACTTGCACCC | 0.196
35 | 7.0 (DMSO control at this site: 1-bp insertion 0.128, MH deletion 0.374, edited 0.098) TACTCAACCGAGACCTACGCGAACCGAAATCGTATGCCGGTGCGCAAGCAGGGCTGGCGTC | 0.476
36 | 39.0 (DMSO control at this site: 1-bp insertion 0.328, MH deletion 0.371, edited 0.204) CTGCACAGTCACTTAGGATAGGAGAAGATGATGTATAGGGTTTAGTGGGAGATGTTGCAAG | 0.404
37 | 21.0 CGATTGAGAGTCAAACGGGCCAGAAAACTCCGGGAACGGGCCAGAAAACTCCGGGGCATGG | 0.202
38 | 25.0 (DMSO control at this site: 1-bp insertion 0.017, MH deletion 0.774, edited 0.143) GGGCCTGAATGGTGTGGACATCTACTCGCTGGTGAGCTGGTGACTGAAAACATTCAGTGGC | 0.773
